36 compounds from PubChem BioAssay can be followed below.

Each structure is given as a SMILES string.

The first test concerns Lefty1. In words: Lefty1 binders on small-molecule microarrays, primary screen, biochemical, small-molecule microarray, 635/667 nm fluorescence (AID 1139). The settings on record: small-molecule microarray binding, fluorescence 635/667; higher = more signal.
`COC(=O)[C@@H]1CC[C@H](C)[C@@H](c2ccc(C)cc2)N1C(=O)c1ccc(C=NOC[C@@H](C)[C@H](OCc2ccccc2)C(C)C)cc1` had a composite z-score of 0.799.

The compound `CCOC(=O)[C@H](Cc1ccccc1)NC(=O)CCC1CC(OC(=O)NCc2cccc3ccccc23)CC2(CCCC(COC(=O)NCCC(C)C)O2)O1` (stereo not given in full) came in with a composite z-score of 0.129. Consider `C=CC[C@@H]1C=C[C@H](ON=C2[C@H]3CCn4c(=O)n(-c5ccccc5)c(=O)n4[C@H]3[C@H](O)[C@@H]3O[C@H]23)[C@@H](CO)O1`, for which the composite z-score worked out at 0.96.

Compound `CCOC(=O)[C@H](CC(C)C)NC(=O)CCC1CC(OC(=O)NCc2cccc3ccccc23)CC2(CCCC(COC(=O)NCCOc3ccccc3)O2)O1` (stereo not given in full) had a composite z-score of 0.741. The same measure, in the same setting: next, `C[C@@H](c1ccccc1)N1C(=O)[C@H]2[C@H]3[C@H](O)[C@H](O)CC(=NOCc4ccccc4)[C@H]3CC[C@H]2C1=O`: 0.295. `CCCNC(=O)OC[C@H]1O[C@H](CCON=C(C)CCN2CCc3nc(CC)c(CC)cc3C2)C=C[C@@H]1Oc1ccc(OC)cc1` registered a composite z-score of 0.374.

As to `CCCNC(=O)OC[C@H]1O[C@H](CCON=C(C)C)C=C[C@@H]1Oc1ccc(OC)cc1`, the composite z-score came out at 0.0114.

Regarding `CC(=O)O[C@H]1C2=CO[C@H](C)[C@H]3[C@H]4C5=C([C@H](O)[C@H]6O[C@H]6C5=O)[C@H](OC4C)[C@@]23C(=O)[C@@H]2O[C@@H]21` (stereo not given in full), the composite z-score worked out at 0.0873.

`C=CC[C@@H]1C=C[C@H](ON=C[C@@H](C)[C@H](OCc2ccccc2)C(C)C)[C@@H](CO)O1` showed a composite z-score of 0.521. In turn, `COC(=O)CC=C[C@@H](C)[C@@H](C=NOC(C)CN1CCCc2nc(C)c(C)cc21)OC` (stereo not given in full) had a composite z-score of 0.677. `CC(CCN1CCCCc2nc(C)c(C)cc21)=NOC[C@@H](C)[C@H](OCc1ccccc1)C(C)C`: the composite z-score was -0.795. The same measure, in the same setting: then `CON=C(C)CCC(=O)OC[C@H]1O[C@H](c2ccccc2)C=C[C@@H]1Oc1ccc(OC)cc1`, with 0.415; and `CON=CC[C@@H]1C=C[C@H](OC(C)=O)[C@@H](COC(C)=O)O1`, with 0.596. On to `Cn1c(=O)n2n(c1=O)[C@H]1[C@H](O)[C@@H]3O[C@@H]3C(=O)[C@H]1CC2`, for which the composite z-score stood at 0.455. The same measure, in the same setting: next, `COc1ccc(COC(=O)NN=C2C[C@@H](O)[C@@H](O)[C@@H]3[C@@H]4C(=O)N(Cc5ccccc5)C(=O)[C@@H]4CC[C@H]23)cc1`: -0.403; `C#CCCCON=C1C[C@@H](O)[C@@H](O)[C@@H]2[C@@H]3C(=O)N(C(C)(C)C)C(=O)[C@@H]3CC[C@@H]12`: -1.28. Take `C[C@@H](c1ccccc1)N1C(=O)[C@H]2[C@H]3[C@H](O)[C@H](O)CC(=NO[C@@H]4O[C@H](CO)[C@@H](O)[C@H](O)[C@H]4O)[C@H]3CC[C@H]2C1=O`: the composite z-score was found to be 0.554. Still for that read-out and setting: next, `CCOC(=O)CCN1C(=O)[C@H]2[C@H]3[C@H](O)[C@H](O)CC(=NOCc4ccccc4)[C@H]3CC[C@H]2C1=O`: -0.579. `CO[C@H]1COC(=O)[C@@H](C)COC(=O)[C@H](COCc2ccccc2)NC(=O)CC=C[C@H]1C` had a composite z-score of 1.09. `COc1cccc([C@H]2Oc3ccc(OC)cc3C(=NO[C@@H]3O[C@H](COC(C)=O)[C@@H](OC(C)=O)[C@H](OC(C)=O)[C@H]3OC(C)=O)[C@@H]2O)c1` had a composite z-score of 0.228. The compound `CCOC(=O)[C@H](CC(C)C)NC(=O)CCC1CC(OC(=O)NCc2ccc3c(c2)OCO3)CC2(CCCC(COC(=O)NCc3cccc(C(F)(F)F)c3)O2)O1` (stereo not given in full) came in with a composite z-score of 0.389. In the case of `CCN1C(=O)[C@H]2[C@H]3[C@H](O)[C@H](O)CC(=NOCC(C)C)[C@@H]3CC[C@H]2C1=O`, the composite z-score is 0.625. Still for that read-out and setting: next, `COC(=O)[C@H](C)NC(=O)CCC1CC(OC(=O)NCCc2ccc(F)cc2)CC2(CCCC(COC(=O)NCCC(C)C)O2)O1` (stereo not given in full): 0.899; `C=CC[C@@H]1C=C[C@H](ON=C(C)CCN2CCc3nc(-c4ccccc4)c(-c4ccccc4)cc3C2)[C@@H](CO)O1`: 0.736.

The subject of a further test is wheat germ agglutinin (Triticum aestivum), Alexa647-labelled. In words: wheat germ agglutinin binders on compound microarrays, profiling panel, artefact control for SMM control-protein annotation, biochemical, small-molecule microarray, 635/667 nm fluorescence (AID 1140).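 Note: score merges 667 nm feature emission with signal to noise over triplicate slides.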 The conditions noted are these: WGA-A647 binding, 635 nm fluorescence, higher = more signal.
As to `CC(C)[C@@H](OCc1ccccc1)[C@H](C)C=NOC[C@@H](O)COCc1ccco1`, the composite z-score was -1.29. The compound `CC(C)(C)N1C(=O)[C@H]2[C@H]3[C@H](O)C=CC(=O)[C@@H]3CC[C@H]2C1=O` returned a composite z-score of 0.0896. Take `CCOC(=O)[C@H](CC(C)C)NC(=O)CCC1CC(OC(=O)NCc2cccc3ccccc23)CC2(CCCC(COC(=O)NCCOC)O2)O1` (stereo not given in full): the composite z-score is 0.167. Take `Cc1ccc(S(=O)(=O)n2c3ccccc3c3nnc(C(=O)c4ccccc4)nc32)cc1`: the composite z-score was -0.218. On the same count and under the same terms, next, `CCN1C(=O)[C@H]2[C@H]3[C@H](O)[C@H](O)CC(=NOC[C@H]4O[C@H](c5ccccc5)C=C[C@@H]4Oc4ccc(OC)cc4)[C@@H]3CC[C@H]2C1=O`: 0.246; `Cc1cc2c(c(=O)o1)[C@@H](O)[C@H]1O[C@H]1C2=O`: 0.201.

Turning to `C#CCCCON=C1C[C@@H](O)[C@@H](O)[C@@H]2[C@@H]3C(=O)N(c4cccc(Oc5ccccc5)c4)C(=O)[C@@H]3CC[C@H]12`, the composite z-score came to 0.272. For the compound `CC(CCN1CCc2nc(-c3ccccc3)c(-c3ccccc3)cc2C1)=NOC[C@@H](O)[C@H]1O[C@@H]2OC(C)(C)O[C@@H]2[C@H]1O`, the composite z-score came out at 0.393. The same measure, in the same setting: then `CC(CCN1CCc2nc(-c3ccccc3)c(-c3ccccc3)cc2C1)=NOC[C@@H](O)COCc1ccco1`, with 0.679; and `CSCC[C@@H]1NC(=O)CC=C[C@@H](C)COC(=O)[C@@H](C)COC1=O`, with -1.71; and `CC(=O)Nc1ccc([C@@H]2N[C@H](C(=O)O)CC[C@H]2C)cc1`, with -0.11.

Regarding `C#CCCCON=C1[C@H]2CCn3c(=O)n(-c4ccccc4)c(=O)n3[C@H]2[C@H](O)[C@@H]2O[C@H]12`, the composite z-score worked out at 0.107.

As to `COC(=O)[C@@H]1CC[C@H](C)[C@@H](c2ccc(C)cc2)N1C(=O)c1ccc(C=NOC[C@@H](C)[C@H](OCc2ccccc2)C(C)C)cc1`, the composite z-score amounted to 0.37. For `CCOC(=O)[C@H](Cc1ccccc1)NC(=O)CCC1CC(OC(=O)NCc2cccc3ccccc23)CC2(CCCC(COC(=O)NCCC(C)C)O2)O1` (stereo not given in full), the composite z-score worked out at 0.757. `C=CC[C@@H]1C=C[C@H](ON=C2[C@H]3CCn4c(=O)n(-c5ccccc5)c(=O)n4[C@H]3[C@H](O)[C@@H]3O[C@H]23)[C@@H](CO)O1`: the composite z-score is -0.0168.

`CCOC(=O)[C@H](CC(C)C)NC(=O)CCC1CC(OC(=O)NCc2cccc3ccccc23)CC2(CCCC(COC(=O)NCCOc3ccccc3)O2)O1` (stereo not given in full) came in with a composite z-score of 0.537. For `C[C@@H](c1ccccc1)N1C(=O)[C@H]2[C@H]3[C@H](O)[C@H](O)CC(=NOCc4ccccc4)[C@H]3CC[C@H]2C1=O`, the composite z-score amounted to 0.0559. Take `CCCNC(=O)OC[C@H]1O[C@H](CCON=C(C)CCN2CCc3nc(CC)c(CC)cc3C2)C=C[C@@H]1Oc1ccc(OC)cc1`: the composite z-score stood at 0.316. On to `CCCNC(=O)OC[C@H]1O[C@H](CCON=C(C)C)C=C[C@@H]1Oc1ccc(OC)cc1`, for which the composite z-score is -0.0321.

With `CC(=O)O[C@H]1C2=CO[C@H](C)[C@H]3[C@H]4C5=C([C@H](O)[C@H]6O[C@H]6C5=O)[C@H](OC4C)[C@@]23C(=O)[C@@H]2O[C@@H]21` (stereo not given in full), the composite z-score was -0.515. Regarding `C=CC[C@@H]1C=C[C@H](ON=C[C@@H](C)[C@H](OCc2ccccc2)C(C)C)[C@@H](CO)O1`, the composite z-score was -0.0625. As to `COC(=O)CC=C[C@@H](C)[C@@H](C=NOC(C)CN1CCCc2nc(C)c(C)cc21)OC` (stereo not given in full), the composite z-score is -0.0665.

As for `CC(CCN1CCCCc2nc(C)c(C)cc21)=NOC[C@@H](C)[C@H](OCc1ccccc1)C(C)C`, the composite z-score is -0.614. As for `CON=C(C)CCC(=O)OC[C@H]1O[C@H](c2ccccc2)C=C[C@@H]1Oc1ccc(OC)cc1`, the composite z-score was -0.551. Still for that read-out and setting: then `CON=CC[C@@H]1C=C[C@H](OC(C)=O)[C@@H](COC(C)=O)O1`, with 0.0389; and `Cn1c(=O)n2n(c1=O)[C@H]1[C@H](O)[C@@H]3O[C@@H]3C(=O)[C@H]1CC2`, with 0.138; and `COc1ccc(COC(=O)NN=C2C[C@@H](O)[C@@H](O)[C@@H]3[C@@H]4C(=O)N(Cc5ccccc5)C(=O)[C@@H]4CC[C@H]23)cc1`, with 0.266. On to `C#CCCCON=C1C[C@@H](O)[C@@H](O)[C@@H]2[C@@H]3C(=O)N(C(C)(C)C)C(=O)[C@@H]3CC[C@@H]12`, for which the composite z-score stood at 0.171. In turn, `C[C@@H](c1ccccc1)N1C(=O)[C@H]2[C@H]3[C@H](O)[C@H](O)CC(=NO[C@@H]4O[C@H](CO)[C@@H](O)[C@H](O)[C@H]4O)[C@H]3CC[C@H]2C1=O` returned a composite z-score of 0.0795. Same read-out and setting: then `CCOC(=O)CCN1C(=O)[C@H]2[C@H]3[C@H](O)[C@H](O)CC(=NOCc4ccccc4)[C@H]3CC[C@H]2C1=O`, with 0.343. Same read-out and setting: next, `CO[C@H]1COC(=O)[C@@H](C)COC(=O)[C@H](COCc2ccccc2)NC(=O)CC=C[C@H]1C`: -0.841; `COc1cccc([C@H]2Oc3ccc(OC)cc3C(=NO[C@@H]3O[C@H](COC(C)=O)[C@@H](OC(C)=O)[C@H](OC(C)=O)[C@H]3OC(C)=O)[C@@H]2O)c1`: -0.639.

`CCOC(=O)[C@H](CC(C)C)NC(=O)CCC1CC(OC(=O)NCc2ccc3c(c2)OCO3)CC2(CCCC(COC(=O)NCc3cccc(C(F)(F)F)c3)O2)O1` (stereo not given in full) registered a composite z-score of 0.144.

`CCN1C(=O)[C@H]2[C@H]3[C@H](O)[C@H](O)CC(=NOCC(C)C)[C@@H]3CC[C@H]2C1=O`: the composite z-score was -0.0157. On the same count and under the same terms, next, `COC(=O)[C@H](C)NC(=O)CCC1CC(OC(=O)NCCc2ccc(F)cc2)CC2(CCCC(COC(=O)NCCC(C)C)O2)O1` (stereo not given in full): 0.323. The same measure, in the same setting: then `C=CC[C@@H]1C=C[C@H](ON=C(C)CCN2CCc3nc(-c4ccccc4)c(-c4ccccc4)cc3C2)[C@@H](CO)O1`, with 0.169.
